Bioassay records: PubChem, National Center for Advancing Translational Sciences (NCATS)
Rows were chosen to be rich in hits. Some 18% of all compounds tested hit in one or more screens of this group.
DT40 TDP1 no CPT = qHTS for Inhibitors of human tyrosyl-DNA phosphodiesterase 1 (TDP1): qHTS in cells in absence of CPT; DT40 Tdp1-/- hTDP1 cells, no CPT, ATP luminescence, 48 h; Potency, µM (top dose mostly 46.2 µM), for the others: at the top dose activity change, negative = growth inhibition, most hits filed as inhibitors; 15% of 420,000 active; AID 686978, 2013; also: potency is read from the fitted curve at half-maximal effect; % is scaled to controls: 0 for no effect and ±100 for the full control effect; nearly all actives have a fitted effect of over 55% in size
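DT40 Tdp1-/-;hTDP1 cells, no CPT (DMSO vehicle only), 400 cells/well; compounds pin-transferred; ≥48 hr, 37 °C; CellTiter-Glo 30 min RT dark, luminescence read.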
HepG2 viability = counter-screen for TGF-b inhibitors: cytotoxicity in HepG2 cells | 0.76% of 410,000 active | AID 588856 | Potency, µM (series often up to 46.1 µM), for the others: at the highest dose activity change, negative = cytotoxicity, hits mostly cytotoxic | HepG2 CAGA-GFP viability, ATP luminescence, 18 h; also: potency is read from the fitted curve at half-maximal effect
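HepG2 CAGA-GFP cells (1000/well, DMEM with 1% FBS) received compound, then TGF-beta at 500 pg/mL final, and were incubated 18 hours at 37 degrees C. Viability was read by CellTiter-Glo luminescence. Media-only wells were set as complete cell-killing and DMSO as no toxicity.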
DT40 TDP1 CPT = growth inhibition of DT40 Tdp1-/-;hTDP1 cells with camptothecin (screen for TDP1 inhibitors). AID 686979. 12% of 420,000 active. Potency, µM (highest dose often 46.2 µM), without a hit: at the top dose activity change, negative = growth inhibition, hits mostly inhibitors. chicken DT40 Tdp1-/-;hTDP1 cells + 20 nM CPT, ATP luminescence, 48 h; also: potency is read from the fitted curve at half-maximal effect; % is scaled to controls: 0 for no effect and ±100 for the full control effect; nearly all actives have a fitted effect of over 55% in size
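Cell growth measured by CellTiter-Glo luminescence after a minimum 48 h, 37 C compound exposure with 20 nM CPT in Tdp1-knockout DT40 cells stably expressing hTDP1, seeded 400/well; qHTS titration format.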
TGFb SMAD3 inh = inhibitors of TGF-b signaling; Potency, µM (titrated, usually from 46.1 µM), for the others: at the top dose activity, negative = inhibition, most hits filed as inhibitors; 1.2% of 410,000 active; HepG2 CAGA-GFP TGF-b/SMAD3 reporter, GFP fluorescence, 18 h; TGF-beta stimulated, 500 pg/mL final; also: potency is read from the fitted curve at half-maximal effect; % is scaled to controls: 0 for no effect and ±100 for the full control effect; nearly all actives have a fitted effect of over 65% in size
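TGF-beta reporter screen: HEPG2 CAGA-GFP, 1% FBS, 500 pg/mL TGF-beta final, 18 h; per-cell GFP summed per well; curves fitted and categorized by class.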
TDP1 block = blocks human tyrosyl-DNA phosphodiesterase 1; Q9NUW8; recombinant TDP1, AlphaScreen DNA substrate cleavage; Potency, µM (series often up to 130 µM), without a hit: at the top dose activity change, negative = inhibition, usual class: inhibitors; 0.28% of 350,000 active; also: potency is read from the fitted curve at half-maximal effect; % is scaled to controls: 0 for no effect and ±100 for the full control effect; nearly all actives have a fitted effect of over 40% in size
Target sequence (Q9NUW8 whole entry, looked up): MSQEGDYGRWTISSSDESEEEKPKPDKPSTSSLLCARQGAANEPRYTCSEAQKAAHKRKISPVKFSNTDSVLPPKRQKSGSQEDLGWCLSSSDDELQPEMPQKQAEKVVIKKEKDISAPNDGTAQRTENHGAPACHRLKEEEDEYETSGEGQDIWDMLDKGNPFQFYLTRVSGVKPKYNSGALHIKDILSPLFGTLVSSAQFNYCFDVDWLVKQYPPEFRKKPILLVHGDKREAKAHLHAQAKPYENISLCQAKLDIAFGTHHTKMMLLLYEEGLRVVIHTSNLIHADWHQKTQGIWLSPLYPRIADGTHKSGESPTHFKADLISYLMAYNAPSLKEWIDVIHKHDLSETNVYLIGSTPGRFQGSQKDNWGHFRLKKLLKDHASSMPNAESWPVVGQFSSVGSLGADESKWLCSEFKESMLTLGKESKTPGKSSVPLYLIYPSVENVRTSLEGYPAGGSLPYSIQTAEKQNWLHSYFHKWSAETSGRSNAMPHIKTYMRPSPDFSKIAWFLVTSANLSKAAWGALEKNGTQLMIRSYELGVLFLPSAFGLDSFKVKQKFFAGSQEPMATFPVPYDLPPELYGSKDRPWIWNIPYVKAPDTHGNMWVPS
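Enzyme-compound mixtures sat 15 min at room temperature, followed by a 5 min reaction with 15 nM final substrate and 10 min with AlphaScreen beads. Recombinant human Tdp1 was used at 1 nM final.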
IL-1B inflam inh = inflammasome signaling inhibition, IL-1 beta readout; activity change, % at 57.5 µM; THP-1 LPS/ATP IL-1B secretion, AlphaLISA, 16 h; active compounds read low; 4.7% of 360,000 active; AID 743279; in the data active = activity change below about -50%; inconclusive = mostly about -30% to -49%; also: % is scaled to controls: 0 for no effect and ±100 for the full control effect
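Secreted IL-1B measured by AlphaLISA bead assay after 16 h compound exposure of THP-1 cells; compounds (final up to 57.5 uM) added 1 h before LPS (250 ng/mL) and ATP (1.25 mM) stimulation; lower signal means less secretion.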
* marks the source's active call; other numbers are inactive results; i = inactive; ? = inconclusive; · = no result given; ! = not active in a repeat; [ ] = dose if it differs, or a comment. Unless noted, calls follow the shape of the dose curve; as a rule, active = well fitted curve in the direction sought with a large enough effect; inconclusive = small, poorly fitted or top-dose-only effect, or another doubt; inactive = no such curve, though single readings can be large; an effect the other way counts as inactive or inconclusive.

SMILES	DT40 TDP1 no CPT	HepG2 viability	DT40 TDP1 CPT	TGFb SMAD3 inh	TDP1 block	IL-1B inflam inh
Cc1c(C(=O)NCc2cccc(F)c2)sc2ncnc(NCC3CCCO3)c12 (centres undefined)	?	·	-8%[9.04 µM]	·	·	·
CCCOc1ccc(C(=O)Nc2ccc(Cl)cn2)cc1	-21%	-8%	-18%	13%	-2%	?
COc1ccc(COc2cc(-c3cccc(OC)c3)nc3ccc(NC(=O)c4ccc(N(C)C)cc4)cc23)cc1	3.7µM*	-13%	3.7µM*	-29%	12%[96 µM]	66
CCCCNC(=O)CNC(=S)N(Cc1ccc(C)cc1)Cc1ccco1	?	-12%	?	-16%	4%	?
CCOc1ccc(-c2cn3c(n2)sc2cc(C(=O)NC4CCCc5ccccc54)ccc23)cc1 (centres undefined)	5.2µM*	0%	12µM*	16%	0%	·
CCN(CC)C(=O)[C@H]1C[C@H](CC(=O)NC(C)(C)C)C(=O)N2CCc3c([nH]c4cc(-c5ccco5)ccc34)[C@]12C	18µM*	-3%	23µM*	?	2%[56.1 µM]	-8
CC(C)=CCC/C(C)=C/CC/C(C)=C/CC/C(C)=C/CC1=C(C)C(=O)c2ccccc2C1=O	24µM*	-18%	27µM*!	?	6%	0
c1cncc(CNc2cc(-c3ccoc3)ncn2)c1	2%	·	-15%	·	·	·
O=C(NCc1cccc(F)c1)c1ccc2nc(CCc3ccccc3)oc2c1	?	-21%	21µM*	-1%	4%	·
COCCNC(=O)C1CCN(c2nc3ccccc3nc2C(F)(F)F)CC1	-20%	-9%	?	?	-3%	·
COCCCNc1ccn2nc(-c3ccc(Cl)cc3)cc2n1	?	-44%	?	-10%	·	52
O=C1N[C@@H](c2ccccc2)COC(=O)[C@@H](Cc2ccc(F)cc2)C/C=C\C[C@H]1CC(=O)N(CCO)Cc1ccccc1	10µM*	-34%	15µM*	?	2%	?
COCc1cc(N2CCCC2)nc(-c2ccccc2)n1	-30%	-1%	5%	13%	-5%	0
CCOc1ccc(-c2cn3c(n2)sc2cc(C(=O)NCCCN4CCCCC4)ccc23)cc1	1.6µM*	2.5µM*	1.6µM*	0%	-8%	·
O=C(c1cccc(Cl)c1)N1CCC(N2CCC(C(=O)N3CCOCC3)CC2)CC1	-6%	5%	6%	0%	·	1
COc1ccc(-c2csc3nc(C)n(-n4cccc4)c(=O)c23)cc1OC	23µM*	2%	16µM*	11%	9%	21
Cc1nc(N2CCCC2)c2c(C(=O)N3CCN(c4ccc(F)cc4)CC3)c(C)oc2n1	-21%	-35%	-14%	?	2%	·
Cc1cc(N2CCN(C)CC2)ccc1NC(=O)c1cccc(S(=O)(=O)N2CCc3ccccc3C2)c1	18µM*	-109%	23µM*	?	4%	-103*
O=C1/C(=C\c2ccc(O)cc2)SC(=S)N1/N=C/c1ccc(O)cc1	-1%	-22%	-25%	12%	8%	-16
O=C(CN1CCN(c2ccccn2)CC1)Nc1ccccc1C(=O)Nc1ccccc1	?	-2%	?	0%	4%	-17
N#Cc1ccc(C(C(=O)NCc2ccccc2)n2c(=O)c(-c3cc4ccccc4[nH]3)nc3ccccc32)cc1 (centres undefined)	9.2µM*	·	12µM*	·	·	9
O=[N+]([O-])c1ccc(N2CCN(c3nc(-c4ccc(Cl)cc4)cs3)CC2)cc1	12µM*	-1%	?	-10%	7%	-3
CCOc1ccc(S(=O)(=O)N(CC(=O)NCCSc2ccc(C)cc2)c2ccccc2)cc1	-19%	-11%	-20%	-4%	·	·
COC(=O)[C@@]1(Sc2ccc(C)cc2)CC(=O)N[C@@H]1c1ccc(C(F)(F)F)cc1	21µM*	·	15µM*	·	·	?
O=C(c1ccco1)N1CCC[C@@]2(CCN(c3ccccn3)C2)C1	?	·	3%	·	·	·
SMILES	DT40 TDP1 no CPT	HepG2 viability	DT40 TDP1 CPT	TGFb SMAD3 inh	TDP1 block	IL-1B inflam inh
Cc1ccc(NC(=O)CSc2nnnn2C2CCCC2)cc1S(=O)(=O)N1CCOCC1	?	-12%	-23%	-11%	-3%	0
Cc1ccc(NC(=O)CN2CCN(S(=O)(=O)c3ccc(F)cc3)CC2)cc1C	-28%	-3%	?	-9%	-1%	-13
Cc1ccc(-c2noc(CCC(=O)NCCCN3CCN(c4ccc(F)cc4)CC3)n2)cc1	7.3µM*	-30%	6.5µM*	4%	4%	-68*
O=C(CCN1CCCCC1)c1ccc2c(c1)OCCO2	16µM*	-94%	21µM*	?	0%	-86*
Cc1ccc(NC(=O)c2cc(S(=O)(=O)N3CCCCC3)c[nH]2)cc1C	?	2%	-13%	-2%	·	-6
O=C(/C=C/c1ccccc1)NC(=O)c1ccccc1O	?	-27%	?	-6%	?	-58*
CCn1cc(C(C)NC(=O)COc2ccc(Cl)cc2C)c(C)n1 (centres undefined)	21µM*	-10%	?	0%	2%	7
CCn1c(/C=C/Nc2ccccc2)[n+](CC)c2ccc(Cl)cc21	21µM*	-12%	23µM*	-1%	3%	-3
CC1CCCCN1S(=O)(=O)c1ccc(C(=O)N(CCCN(C)C)c2nc3cc4c(cc3s2)OCO4)cc1 (centres undefined)	-7%	-22%	-29%	-1%	5%	i
CCc1cc2c(=O)c(-c3ccc4c(c3)OCCO4)coc2cc1OS(C)(=O)=O	?	-20%	-14%	-19%	3%	-87*
O=C(c1cccs1)c1no[n+]([O-])c1C(=O)c1cccs1	2.3µM*	-41%	1.8µM*	25µM*	-11%	-97*
COc1ccc2nc(C)cc(N3CCC(C(N)=O)CC3)c2c1	-22%	3%	13%	-7%	8%	-18
Cc1ccccc1-c1nc(CN2CCCC2c2ccc(F)cc2)c(C)o1 (centres undefined)	16µM*	-6%	21µM*	-7%	4%	19
Cc1ccc(S(=O)(=O)Nc2cccc(-c3ccc(N4CCC(C)CC4)nn3)c2)s1	?	-3%	?	-27%	1%	·
N#Cc1c(N)[nH]c2ccc(Sc3ccccc3)cc12	0.73µM*	1%	0.73µM*	16µM*	·	-8
O=C(NCc1ccccc1)N1CCN(c2ccc(F)cc2)CC1	15µM*	1%	18µM*	1%	3%	-6
Cc1ccc(NC(=O)Cn2cc3c(n2)CCCC3)cc1Cl	?	0%	-29%	-7%	3%	·
